Here are results for four molecules from PubChem BioAssay (EPA / NIEHS).

Molecules are shown by their SMILES. Calls of active or inactive are those of the source. How the source made its calls: active means hit-call score of the fitted dose curve at least 0.9, where 1 is the maximum; inactive means score below 0.9.

Assay [1] in a line: ATG_GRE_CIS: Attagene CIS-FACTORIAL HepG2 Assay for human Glucocorticoid Response Elements (GRE) (AID 2282947). As to conditions: HepG2 GRE cis-reporter, Attagene multiplex mRNA; actives raise or lower the signal. The essentials:
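Following 24 h chemical exposure of transiently transfected HepG2 cells, total RNA was reverse-transcribed and reporter cDNA amplified, fluorescently labelled and sized by capillary electrophoresis. Signal gain or loss was fitted relative to DMSO vehicle.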

A short description of assay [2]: ATG_ISRE_CIS: Attagene CIS-FACTORIAL HepG2 Assay for human Interferon Regulatory Factor 1 (IRF1) binding to an Interferon-Stimulated Response Element (ISRE) (AID 2282948). The following applies: HepG2 ISRE cis-reporter (Attagene), mRNA transcription readout; actives raise or lower the signal. The essentials:
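Transiently transfected HepG2 cells carrying cis-element reporter units, dosed 24 hours. Reporter mRNA quantified by RT-PCR, fluorescent primer extension, HpaI digestion and capillary electrophoresis. Bidirectional fitting relative to DMSO.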

A short description of assay [3]: ATG_M_06_CIS: Attagene CIS-FACTORIAL HepG2 Assay for M06 Transcription Factor (Internal Marker) (AID 2282950). As to conditions: HepG2 Attagene CIS-FACTORIAL M06 internal marker reporter; actives raise or lower the signal. The essentials:
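Fluorescence-labelled RT-PCR products from cis-promoter reporter units, cut with HpaI and resolved by capillary electrophoresis, give the signal. Cells are human HepG2, dosed for 24 h. Serves as background control, fitted relative to DMSO.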

Assay [4] deals with Hepatocyte nuclear factor 6 (Homo sapiens) (UniProt Q9UBC0). The assay can be described thus: ATG_HNF6_CIS: Attagene CIS-FACTORIAL HepG2 Assay for human Hepatocyte Nuclear Factor 6 (HNF6) (AID 2282952). As to conditions: HepG2 Attagene cis-factorial HNF6 reporter transcription; actives raise or lower the signal. The essentials:
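HepG2, transient MRTU transfection (cis promoters); 24 h chemical exposure; total RNA → oligo(dT) RT → PCR → 6-FAM labelling → HpaI cut → CE; bidirectional fit vs DMSO.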

Assay [5] deals with Heat shock factor protein 1 (Homo sapiens) (UniProt Q00613). The assay can be described thus: ATG_HSE_CIS: Attagene CIS-FACTORIAL HepG2 Assay for human Heat Shock Transcription Factor 1 (HSE) (AID 2282953). The following applies: HepG2 HSE cis-reporter, Attagene RNA transcription; actives raise or lower the signal. The essentials: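 After a 24 h incubation with test chemical, transfected HepG2 cells were harvested for RNA; reporter transcripts were measured by RT-PCR and capillary electrophoresis. Values reflect gain or loss of signal relative to DMSO.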

A short description of assay [6]: ATG_MRE_CIS: Attagene CIS-FACTORIAL HepG2 Assay for human Metal Responsive Element (MRE) (AID 2282954). The following applies: HepG2 MRE cis-reporter transcription, Attagene multiplex; actives raise or lower the signal. The essentials: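 Step one: transfect HepG2 with cis-regulated reporter units. Step two: dose 24 h. Step three: isolate RNA, RT-PCR, 6-FAM label, HpaI digest, capillary electrophoresis. Fit bidirectionally to DMSO.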

Assay [7] in a line: ATG_PBREM_CIS: Attagene CIS-FACTORIAL HepG2 Assay for human Phenobarbital-responsive Enhancer Module (PBREM) (AID 2282955). The following applies: HepG2 PBREM cis-reporter, Attagene multiplexed transcription; actives raise or lower the signal. The essentials: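 Endogenous transcription factors in human liver HepG2 cells drive a PBREM cis-element reporter, whose transcript level after 24 h treatment is quantified by RT-PCR with capillary electrophoresis; activity fitted in both directions against DMSO.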

Assay [8] addresses Paired box protein Pax-6 (Homo sapiens) (UniProt P26367). Kind of assay: ATG_Pax6_CIS: Attagene CIS-FACTORIAL HepG2 Assay for human Paired Box 6 (PAX6) (AID 2282956). The following applies: HepG2 CIS-FACTORIAL PAX6 reporter transcription, RNA readout; actives raise or lower the signal. The essentials: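 HepG2 cells transiently transfected with cis-promoter-driven multiplexed reporter units sensing endogenous transcription factor activity; 24 h chemical exposure. Reporter mRNA quantified by RT-PCR, 6-FAM labelling, HpaI digestion and capillary electrophoresis; bidirectional fit versus DMSO baseline.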

Assay [9] can be described thus: ATG_PXRE_CIS: Attagene CIS-FACTORIAL HepG2 Assay for human Pregnane X Receptor Element (PXRE) (AID 2282957). The following applies: HepG2 Attagene CIS-FACTORIAL PXRE reporter, mRNA; actives raise or lower the signal. The essentials:
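Transfect HepG2 with MRTUs (cis promoter elements); dose chemical, incubate 24 h; isolate RNA, RT with oligo(dT), PCR, 6-FAM label, HpaI cut, CE. Gain/loss fit vs DMSO.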

A short description of assay [10]: ATG_PPRE_CIS: Attagene CIS-FACTORIAL HepG2 Assay for human Peroxisome Proliferator-activated Response Element (PPRE) (AID 2282958). As to conditions: HepG2 PPRE cis-element reporter, Attagene transcription factor profiling; actives raise or lower the signal. The essentials: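 HepG2, transient MRTU transfection (cis promoter elements, endogenous TFs). 24 h dosing. RNA → oligo(dT) RT → PCR → 6-FAM primer extension → HpaI digest → CE. Bidirectional fit vs DMSO.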

A short description of assay [11]: ATG_RORE_CIS: Attagene CIS-FACTORIAL HepG2 Assay for human RAR-related Orphan Receptor Element (RORE) (AID 2282959). As to conditions: HepG2 Attagene cis-factorial RORE reporter, mRNA; actives raise or lower the signal. The essentials:
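Transient MRTU transfection of human HepG2 liver cells (FuGene 6); 24 h compound exposure; TriZol RNA, oligo(dT) RT, PCR, FAM labeling, HpaI cut, CE fragment analysis. DMSO = negative control/baseline.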

Assay [12] can be described thus: ATG_Sox_CIS: Attagene CIS-FACTORIAL HepG2 Assay for human SRY-box transcription factor (SOX) (AID 2282960). As to conditions: HepG2 Attagene cis-factorial SOX reporter, mRNA; actives raise or lower the signal. The essentials: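 Endogenous factor activity in human liver HepG2 cells carrying transfected cis-regulated reporter units. RNA taken 24 h post-dose, reverse-transcribed, PCR-amplified and sized by capillary electrophoresis. Gain or loss of signal fitted relative to DMSO.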

For assay [13], the target named is Transcription factor Sp1 (Homo sapiens) (UniProt P08047). The assay can be described thus: ATG_Sp1_CIS: Attagene CIS-FACTORIAL HepG2 Assay for human Specificity Protein 1 (Sp1) (AID 2282961). The following applies: HepG2 Sp1 cis-reporter transcription, actives raise or lower the signal. The essentials: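 Transient MRTU-transfected HepG2, 24 h compound exposure. Total RNA → oligo(dT) RT → PCR of reporter → 6-FAM primer extension → HpaI digest → CE. Endpoint fitted both directions vs DMSO.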

The nature of assay [14]: ATG_SREBP_CIS: Attagene CIS-FACTORIAL HepG2 Assay for human Sterol Regulatory Element Binding (SREBP) (AID 2282962). As to conditions: HepG2 Attagene cis-factorial SREBP reporter, mRNA; actives raise or lower the signal. The essentials: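 HepG2 cells transiently transfected with multiplexed cis-promoter reporter units sensing endogenous transcription factors; reporter mRNA measured 24 h after dosing by RT-PCR, 6-FAM labeling, HpaI digestion and capillary electrophoresis. Bidirectional fit versus DMSO.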

In assay [15] the target is Signal transducer and activator of transcription 3 (Homo sapiens) (UniProt P40763). The assay can be described thus: ATG_STAT3_CIS: Attagene CIS-FACTORIAL HepG2 Assay for human Signal Transducer and Activator of Transcription 3 (STAT3) (AID 2282963). The following applies: HepG2, Attagene cis-factorial STAT3 reporter transcription; actives raise or lower the signal. The essentials: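 Transcript-level reporter assay. HepG2 transient MRTU transfection, 24 h exposure, fluorescence detection after RT-PCR and CE; DMSO baseline.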

Assay [16] can be described thus: ATG_TA_CIS: Attagene CIS-FACTORIAL HepG2 Assay for human TA Basal Promoter (AID 2282964). The following applies: HepG2 Attagene CIS-factorial TA basal promoter reporter; actives raise or lower the signal. The essentials:
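Multiplexed mRNA reporter assay, HepG2, 24 h. Reporter cDNA amplified, 6-FAM primer-extended, HpaI-cut, CE-sized; DMSO = negative control and baseline.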

The nature of assay [17]: ATG_TCF_b_cat_CIS: Attagene CIS-FACTORIAL HepG2 Assay for human T-Cell-Factor with beta-catenin (TCF/b-cat) (AID 2282965). The following applies: HepG2 TCF/beta-catenin cis-reporter transcription, actives raise or lower the signal. The essentials:
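Using capillary electrophoresis as the read-out, labelled reporter cDNA fragments from transiently transfected HepG2 were sized and quantified. Exposure lasted 24 hours; activity in either direction was referenced to DMSO.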

Assay [18] is described as follows: ATG_M_32_CIS: Attagene CIS-FACTORIAL HepG2 Assay for M32 Transcription Factor (Internal Marker) (AID 2282949).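 Further: background control marker of the multiplexed CIS panel rather than a real target.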 The following applies: HepG2 Attagene cis-factorial M32 reporter, mRNA; actives raise or lower the signal. The essentials:
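HepG2 cells transiently transfected with multiplexed cis-regulated reporter units, dosed 24 h. Reporter mRNA quantified by RT-PCR, 6-FAM labelling, HpaI digestion and capillary electrophoresis; bidirectional fit vs DMSO.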

Assay [19] has as its target Hypoxia-inducible factor 1-alpha (Homo sapiens) (UniProt Q16665). The assay can be described thus: ATG_HIF1a_CIS: Attagene CIS-FACTORIAL HepG2 Assay for human Hypoxia Inducible Factor 1 (HIF1A) (AID 2282951). As to conditions: HepG2 Attagene cis-factorial HIF1a reporter transcription; actives raise or lower the signal. The essentials: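 Transient MRTU transfection of human HepG2 liver cells, 24 h compound treatment, then total RNA isolation, oligo(dT) reverse transcription, PCR amplification, fluorescent labelling and capillary electrophoresis of reporter fragments. Gain or loss relative to DMSO.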

Sequence of Hepatocyte nuclear factor 6 (Homo sapiens) (Q9UBC0 whole entry, looked up): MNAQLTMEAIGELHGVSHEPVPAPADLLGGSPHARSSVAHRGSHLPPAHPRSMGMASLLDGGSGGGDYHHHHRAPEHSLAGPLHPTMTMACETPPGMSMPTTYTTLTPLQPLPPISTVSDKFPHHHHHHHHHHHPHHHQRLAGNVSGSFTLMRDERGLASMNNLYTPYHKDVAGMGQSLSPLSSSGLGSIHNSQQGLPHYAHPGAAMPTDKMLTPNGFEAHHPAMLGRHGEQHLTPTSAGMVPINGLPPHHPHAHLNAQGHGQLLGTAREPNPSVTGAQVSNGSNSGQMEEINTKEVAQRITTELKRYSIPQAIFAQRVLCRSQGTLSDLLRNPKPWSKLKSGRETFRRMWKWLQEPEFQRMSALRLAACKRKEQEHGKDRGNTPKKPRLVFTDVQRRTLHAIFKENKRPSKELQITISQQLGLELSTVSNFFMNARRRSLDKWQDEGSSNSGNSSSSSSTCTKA
Sequence of Heat shock factor protein 1 (Homo sapiens) (Q00613 whole entry, looked up): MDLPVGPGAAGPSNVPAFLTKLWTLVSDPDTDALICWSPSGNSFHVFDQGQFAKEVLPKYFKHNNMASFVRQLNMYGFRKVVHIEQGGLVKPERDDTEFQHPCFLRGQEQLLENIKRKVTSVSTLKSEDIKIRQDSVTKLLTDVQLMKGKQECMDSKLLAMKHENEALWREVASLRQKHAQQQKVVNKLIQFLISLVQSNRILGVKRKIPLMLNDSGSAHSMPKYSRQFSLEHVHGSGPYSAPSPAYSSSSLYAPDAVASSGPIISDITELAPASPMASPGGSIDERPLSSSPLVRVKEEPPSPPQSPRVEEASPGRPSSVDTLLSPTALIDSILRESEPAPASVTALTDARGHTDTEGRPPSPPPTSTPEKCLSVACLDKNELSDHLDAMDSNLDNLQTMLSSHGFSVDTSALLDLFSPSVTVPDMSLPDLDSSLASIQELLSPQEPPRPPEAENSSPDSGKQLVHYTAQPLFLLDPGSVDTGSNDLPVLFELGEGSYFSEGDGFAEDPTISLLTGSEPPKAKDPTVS
Sequence of Transcription factor Sp1 (Homo sapiens) (P08047 whole entry, looked up): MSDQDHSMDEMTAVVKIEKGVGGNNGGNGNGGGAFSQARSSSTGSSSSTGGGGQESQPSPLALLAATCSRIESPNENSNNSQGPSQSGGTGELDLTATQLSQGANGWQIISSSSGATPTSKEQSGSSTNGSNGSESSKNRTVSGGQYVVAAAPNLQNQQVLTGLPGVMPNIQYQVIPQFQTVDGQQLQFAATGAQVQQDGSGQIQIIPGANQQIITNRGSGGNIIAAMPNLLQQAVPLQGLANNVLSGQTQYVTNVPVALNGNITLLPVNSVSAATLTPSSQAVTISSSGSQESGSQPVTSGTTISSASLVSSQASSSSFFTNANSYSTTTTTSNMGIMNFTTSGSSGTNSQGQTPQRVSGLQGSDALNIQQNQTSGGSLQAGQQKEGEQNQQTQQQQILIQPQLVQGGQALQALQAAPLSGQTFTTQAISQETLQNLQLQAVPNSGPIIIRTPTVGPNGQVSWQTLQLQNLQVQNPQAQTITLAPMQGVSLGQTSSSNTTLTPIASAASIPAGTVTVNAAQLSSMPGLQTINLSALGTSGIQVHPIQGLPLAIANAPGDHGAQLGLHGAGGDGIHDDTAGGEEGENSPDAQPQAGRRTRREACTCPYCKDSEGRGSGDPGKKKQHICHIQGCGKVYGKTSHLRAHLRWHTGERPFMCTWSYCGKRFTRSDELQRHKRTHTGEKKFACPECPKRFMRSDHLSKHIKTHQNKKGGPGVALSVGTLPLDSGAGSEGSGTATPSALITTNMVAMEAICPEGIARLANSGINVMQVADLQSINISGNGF
Sequence of Paired box protein Pax-6 (Homo sapiens) (P26367 whole entry, looked up): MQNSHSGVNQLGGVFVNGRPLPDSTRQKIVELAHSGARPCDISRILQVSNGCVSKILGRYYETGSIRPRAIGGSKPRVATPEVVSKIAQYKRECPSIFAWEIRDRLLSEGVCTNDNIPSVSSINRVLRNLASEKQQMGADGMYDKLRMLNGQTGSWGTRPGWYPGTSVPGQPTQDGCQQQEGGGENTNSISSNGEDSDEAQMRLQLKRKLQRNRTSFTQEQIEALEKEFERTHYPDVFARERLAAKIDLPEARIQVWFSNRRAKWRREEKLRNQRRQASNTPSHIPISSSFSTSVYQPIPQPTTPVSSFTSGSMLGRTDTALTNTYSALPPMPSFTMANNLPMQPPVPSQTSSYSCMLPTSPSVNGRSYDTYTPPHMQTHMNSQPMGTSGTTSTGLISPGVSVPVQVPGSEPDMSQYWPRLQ
Sequence of Signal transducer and activator of transcription 3 (Homo sapiens) (P40763 whole entry, looked up): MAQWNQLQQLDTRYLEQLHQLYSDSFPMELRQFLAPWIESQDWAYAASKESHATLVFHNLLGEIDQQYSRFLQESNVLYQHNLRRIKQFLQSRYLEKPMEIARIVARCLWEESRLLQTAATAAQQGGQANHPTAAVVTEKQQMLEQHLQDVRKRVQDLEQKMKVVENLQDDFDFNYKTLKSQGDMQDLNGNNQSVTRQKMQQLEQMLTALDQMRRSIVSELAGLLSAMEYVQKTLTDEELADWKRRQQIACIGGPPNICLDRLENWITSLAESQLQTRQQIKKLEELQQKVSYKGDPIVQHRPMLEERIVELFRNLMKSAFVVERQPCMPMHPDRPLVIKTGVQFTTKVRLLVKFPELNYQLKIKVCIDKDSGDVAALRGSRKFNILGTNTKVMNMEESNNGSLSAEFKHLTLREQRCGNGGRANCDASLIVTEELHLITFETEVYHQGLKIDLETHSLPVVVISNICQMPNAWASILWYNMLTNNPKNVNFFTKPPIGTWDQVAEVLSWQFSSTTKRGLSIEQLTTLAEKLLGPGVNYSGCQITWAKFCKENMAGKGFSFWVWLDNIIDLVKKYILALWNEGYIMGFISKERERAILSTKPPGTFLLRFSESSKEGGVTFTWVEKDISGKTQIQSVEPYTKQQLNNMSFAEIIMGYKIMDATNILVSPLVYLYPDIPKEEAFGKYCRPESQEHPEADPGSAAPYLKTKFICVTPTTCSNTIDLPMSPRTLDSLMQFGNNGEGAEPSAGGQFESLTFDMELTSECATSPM
Sequence of Hypoxia-inducible factor 1-alpha (Homo sapiens) (Q16665 whole entry, looked up, the tested form may be a part): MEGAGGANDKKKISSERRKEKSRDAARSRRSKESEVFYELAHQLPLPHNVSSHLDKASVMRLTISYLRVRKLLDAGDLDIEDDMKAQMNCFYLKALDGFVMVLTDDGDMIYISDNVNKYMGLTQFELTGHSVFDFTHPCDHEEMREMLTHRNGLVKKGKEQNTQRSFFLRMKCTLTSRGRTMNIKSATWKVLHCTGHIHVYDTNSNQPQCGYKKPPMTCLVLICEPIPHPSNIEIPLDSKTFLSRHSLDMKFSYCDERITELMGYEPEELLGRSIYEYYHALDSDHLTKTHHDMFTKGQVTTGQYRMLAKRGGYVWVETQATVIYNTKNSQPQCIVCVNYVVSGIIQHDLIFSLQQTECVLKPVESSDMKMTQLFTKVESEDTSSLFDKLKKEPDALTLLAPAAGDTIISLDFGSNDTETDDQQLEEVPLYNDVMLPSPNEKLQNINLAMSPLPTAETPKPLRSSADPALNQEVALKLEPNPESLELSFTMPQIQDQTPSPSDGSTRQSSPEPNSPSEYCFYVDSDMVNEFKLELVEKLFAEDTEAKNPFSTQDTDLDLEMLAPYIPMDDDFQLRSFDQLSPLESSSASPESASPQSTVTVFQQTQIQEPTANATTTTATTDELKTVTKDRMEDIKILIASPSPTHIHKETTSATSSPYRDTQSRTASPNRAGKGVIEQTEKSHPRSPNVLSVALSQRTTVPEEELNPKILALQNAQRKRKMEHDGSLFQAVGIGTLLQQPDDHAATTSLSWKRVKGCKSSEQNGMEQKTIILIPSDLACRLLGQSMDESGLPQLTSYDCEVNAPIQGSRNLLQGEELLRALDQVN

In the case of `C[C@]12CC[C@H]3[C@@H](CCC4=CC(=O)CC[C@@]43C)[C@@H]1CC[C@@H]2C(=O)CO`, the molecule was called inactive in [1], in assay [3], in assay [4], in [10], in assay [11] and in assay [12]. Moreover, the call in assay [13], in assay [14] and in [15] was inactive. Besides, the half-maximal activity concentration (AC50) in [2] was 100 µM (active); in assay [5], 60.1 µM (active); in [6], 100 µM (active); in assay [7], 3.31 µM (active); in assay [8], 100 µM (active); in assay [9] it was 1.7 µM (active). The AC50 in [16] is 61 µM (active); in assay [17], 100 µM (active).
As to `O=C(O)c1cccc(C(F)(F)F)c1`, the call in [1], in assay [2], in assay [18], in assay [3], in assay [4] and in assay [5] was inactive. The molecule was classed as inactive in assay [6], in assay [7], in assay [8], in [9], in [10] and in [11]. Also, the call in [12], in assay [13], in assay [14], in [15], in assay [16] and in assay [17] was inactive.
For the molecule `O=C1CCc2ccccc2O1`, the molecule was called inactive in assay [1], in assay [2], in assay [3], in assay [19], in [4] and in assay [5]. Further, the result in assay [6], in [8], in [9], in assay [10], in assay [12] and in assay [13] was inactive. For the same molecule, the result in [14], in assay [15], in [16] and in assay [17] was inactive.
Consider `CC(C)C[C@H]1C(=O)N2CCC[C@H]2[C@]2(O)O[C@](NC(=O)[C@@H]3C=C4c5cccc6[nH]c(Br)c(c56)C[C@H]4N(C)C3)(C(C)C)C(=O)N12`, for which the result in assay [1], in assay [18], in [3], in [4], in [5] and in [12] was inactive. In addition, the molecule was classed as inactive in assay [14]. Moreover, the concentration at half-maximal activity (AC50) is 3.76 µM (active) in assay [2]; 2.16 µM (active) in assay [6]; 0.744 µM (active) in [7]; 0.302 µM (active) in assay [9]; 1.9 µM (active) in assay [11]; 2.91 µM (active) in assay [13]. In addition, the half-maximal activity concentration (AC50) in [16] is 3.09 µM (active); in assay [17] it was 4.37 µM (active).

One may read the AC50 as the concentration giving half of the maximal activity seen.
